Where two headings read alike, the source gives them in different places.

Holding throughout (design): species or system human, MV4-11 + K-562 + COLO205 + SK-N-BE2 + OVCAR-8
Experiment [1] relates to ABL2. As to conditions: read-out: apparent Kd, n = 1.
In experiment [2] the test system is CLK1. The note with it: read-out: apparent Kd; compound concentrations:100 nM and 1000 nM (sheet 'Samples'); n = 1.
Experiment [3] has as its system RIPK2. The note with it: read-out: apparent Kd, n = 1.
In experiment [4] the test system is ABL1. As to conditions: read-out: apparent Kd, n = 1.
For experiment [5], the system named is FRK. As to conditions: read-out: apparent Kd, compound concentrations: 100 nM and 1000 nM (sheet 'Samples'), n = 1.
Experiment [6] deals with FYN. The note with it: read-out: apparent Kd, compound concentrations: 100 nM and 1000 nM (sheet 'Samples'), n = 1.
Experiment [7] concerns GAK. As to conditions: read-out: apparent Kd, compound concentrations: 100 nM and 1000 nM (sheet 'Samples'), n = 1.
The test system of experiment [8] is HCK. As to conditions: read-out: apparent Kd, compound concentrations: 100 nM and 1000 nM (sheet 'Samples'), n = 1.
Experiment [9] relates to LCK. As to conditions: read-out: apparent Kd, compound concentrations: 100 nM and 1000 nM (sheet 'Samples'), n = 1.
Experiment [10] has as its system PTK6. The note with it: read-out: apparent Kd, compound concentrations: 100 nM and 1000 nM (sheet 'Samples'), n = 1.
Experiment [11] relates to RIPK3. The note with it: read-out: apparent Kd, compound concentrations: 100 nM and 1000 nM (sheet 'Samples'), n = 1.
For experiment [12], the system named is YES1. The note with it: read-out: apparent Kd, compound concentrations: 100 nM and 1000 nM (sheet 'Samples'), n = 1.
Experiment [13] concerns BCR. As to conditions: read-out: apparent Kd, n = 1.
Experiment [14] relates to CSNK2A1;CSNK2A3. As to conditions: read-out: apparent Kd, n = 1.
The subject of experiment [15] is CSNK2A2. As to conditions: read-out: apparent Kd; compound concentrations:100 nM and 1000 nM (sheet 'Samples'); n = 1.
The subject of experiment [16] is RET. The note with it: read-out: apparent Kd, compound concentrations: 100 nM and 1000 nM (sheet 'Samples'), n = 1.
Experiment [17] relates to CLK4. The note with it: read-out: apparent Kd; compound concentrations:100 nM and 1000 nM (sheet 'Samples'); n = 1.
The mark [18] stands for this setting: compound concentrations:100 nM and 1000 nM (sheet 'Samples').

For `CNc1nccc(-c2c(-c3ccc(F)cc3)ncn2C2CCN(C)CC2)n1` [SB-222903], the potency estimated from few doses is 0.389 µM in experiment [1] (setting [18]), 0.808 µM in experiment [2] and 0.433 µM in experiment [3] (setting [18]).

Regarding `c1ccc(Oc2ccc(Nc3ccnc4cc(-c5ccc(CN6CCCCC6)o5)ccc34)cc2)nc1` [GW567143X], the potency estimated from few doses in experiment [4] (compound concentrations: 100 nM and 1000 nM (sheet 'Samples'), CATDS: 4.7219356438219597E-2) was 0.634 µM; in [5] (CATDS: 3.9738345055864897E-2), 1.1 µM; in experiment [6] (CATDS: 4.4213624367354799E-2), 0.771 µM; in [7] (CATDS: 4.2163459383367997E-2) it was 0.895 µM; in [8] (CATDS: 0.14005546575241301) it was 0.0688 µM; in experiment [9] (CATDS: 5.0953813421882002E-2), 0.515 µM. The potency estimated from few doses in experiment [10] (CATDS: 0.13556199485993101) was 0.0724 µM; in [3] (compound concentrations: 100 nM and 1000 nM (sheet 'Samples'), CATDS: 0.12946024003761) it was 0.0779 µM; in experiment [11] (CATDS: 4.1439147975506997E-2), 0.948 µM; in [12] (CATDS: 5.50755734526098E-2), 0.421 µM.

With `COc1cccc(-c2c[nH]c3c(N/N=C/c4ccncc4)ncnc23)c1` [GW814408X], the potency estimated from few doses in experiment [4] (setting [18]) is 1.98 µM; in experiment [13] (setting [18]), 1.15 µM; in [14] (setting [18]), 0.92 µM; in [15] it was 0.237 µM.

For the compound `CC(C)c1nc(-c2cccc(NS(=O)(=O)c3c(F)cccc3F)c2)c(-c2ccnc(Nc3ccc(N4CCOCC4)nc3)n2)s1.Cl` [GSK1723980B], the potency estimated from few doses in experiment [4] (compound concentrations: 100 nM and 1000 nM (sheet 'Samples'), CATDS: 2.44032415333994E-2) was 0.301 µM; in experiment [1] (compound concentrations: 100 nM and 1000 nM (sheet 'Samples'), CATDS: 5.9392404533495001E-2), 0.0613 µM; in experiment [13] (compound concentrations: 100 nM and 1000 nM (sheet 'Samples'), CATDS: 2.01356126413582E-2) it was 0.494 µM; in [5] (CATDS: 1.9563018152501301E-2), 0.538 µM; in experiment [6] (CATDS: 2.5454703773251201E-2), 0.273 µM; in experiment [7] (CATDS: 7.7994003352353694E-2) it was 0.0419 µM. The potency estimated from few doses in experiment [8] (CATDS: 2.2853369268103E-2) was 0.353 µM; in experiment [9] (CATDS: 3.2406283014168501E-2), 0.166 µM; in experiment [16] (CATDS: 3.0852467961072601E-2), 0.183 µM; in [3] (compound concentrations: 100 nM and 1000 nM (sheet 'Samples'), CATDS: 1.9945459179113199E-2), 0.508 µM; in experiment [11] (CATDS: 1.9089551984729902E-2) it was 0.58 µM; in experiment [12] (CATDS: 2.9075172405301501E-2) it was 0.206 µM.

Take `Cn1cc(-c2ccc3c(c2)CCN3C(=O)Cc2cc(F)cc(C(F)(F)F)c2)c2c(N)ncnc21` [GSK2635225A]: the potency estimated from few doses was 1.13 µM in experiment [4] (compound concentrations: 100 nM and 1000 nM (sheet 'Samples'), CATDS: 0.14527180827686201); 0.647 µM in experiment [1] (compound concentrations: 100 nM and 1000 nM (sheet 'Samples'), CATDS: 0.18446738219414099).

For `NS(=O)(=O)CCc1cccc(Nc2nccc(-c3c(-c4cccc(NC(=O)c5c(F)cccc5F)c4)nn4ccccc34)n2)c1` [GSK336735A], the potency estimated from few doses in experiment [1] (compound concentrations: 100 nM and 1000 nM (sheet 'Samples'), CATDS: 7.5550907623065294E-2) is 0.635 µM; in [6] (CATDS: 5.89205391615404E-2), 1.14 µM; in experiment [8] (CATDS: 9.1712833747147296E-2) it was 0.439 µM; in experiment [9] (CATDS: 8.1556930046594894E-2), 0.546 µM; in [16] (CATDS: 0.15467463345214499), 0.196 µM; in experiment [11] (CATDS: 7.11931563666406E-2) it was 0.719 µM. In addition, the potency estimated from few doses in [12] (CATDS: 0.104182093569698) was 0.354 µM.

In the case of `N#Cc1cccc(Nc2nccc(-c3cnn4ncccc34)n2)c1` [GW778894X], the potency estimated from few doses is 0.00393 µM in [2], 0.000363 µM in experiment [17], 0.603 µM in [14] (setting [18]) and 0.601 µM in experiment [15].

In the case of `O=S(=O)(CCOCc1ccc(-c2ccc3ncnc(Nc4ccc(OCc5cccc(F)c5)c(Cl)c4)c3c2)o1)c1ccccc1` [GW615311X], the potency estimated from few doses was 2.13 µM in experiment [14] (compound concentrations: 100 nM and 1000 nM (sheet 'Samples'), CATDS: 2.30931474147829E-2); 1.22 µM in experiment [5] (CATDS: 2.9445586686104801E-2); 1.08 µM in [6] (CATDS: 3.12916843215739E-2).

`CS(=O)(=O)Cc1ccc(Nc2nccc(-c3c(-c4cccc(NC(=O)c5c(F)cccc5F)c4)nn4ccccc34)n2)cc1` [GSK323543A]: the potency estimated from few doses in experiment [1] (compound concentrations: 100 nM and 1000 nM (sheet 'Samples'), CATDS: 7.35852808685315E-2) is 0.971 µM; in experiment [8] (CATDS: 9.4870937315331097E-2), 0.576 µM; in experiment [9] (CATDS: 7.3424400867348402E-2) it was 0.976 µM; in [16] (CATDS: 0.14439255275757601), 0.289 µM; in experiment [11] (CATDS: 7.2905332862385097E-2) it was 0.992 µM; in experiment [12] (CATDS: 0.11796638249333601), 0.395 µM.

Take `COc1cc2nccc(Nc3ccc(Oc4ccccc4)cc3)c2cc1OC.Cl` [GI261656A]: the potency estimated from few doses in experiment [4] (compound concentrations: 100 nM and 1000 nM (sheet 'Samples'), CATDS: 4.9234778502166003E-2) was 0.661 µM; in experiment [5] (CATDS: 5.3958789023196299E-2), 0.47 µM; in experiment [6] (CATDS: 5.8520288071811297E-2), 0.36 µM; in experiment [8] (CATDS: 0.224802192402594), 0.0233 µM; in experiment [9] (CATDS: 9.1462099087555204E-2), 0.115 µM; in experiment [10] (CATDS: 8.1912311053812595E-2) it was 0.147 µM. For the same compound, the potency estimated from few doses was 0.0181 µM in experiment [3] (compound concentrations: 100 nM and 1000 nM (sheet 'Samples'), CATDS: 0.26781417161536297); 0.542 µM in [11] (CATDS: 5.1839194955901301E-2); 0.0787 µM in experiment [12] (CATDS: 0.10993421284825).

The record behind these values is article PMC11062922 (Nature Chemical Biology, 2023).
